PubChem BioAssay (NCATS)
Results filed as inconclusive are left out. Unmarked numbers belong to inactive results. Calls follow the shape of the dose curve; as a rule, active = well fitted cell-killing curve with a large enough effect; inconclusive = small, poorly fitted or top-dose-only effect, or effect the other way; inactive = flat fitted curve, though single readings scatter.

Test system: Tov-21-G
Experiment: Primary qHTS to identify gynecologic anti-cancer compounds using libraries of approved drugs and bioactive compounds (AID 1345084); also: nearly all actives have a fitted effect of over 55% in size
Conditions: Gynecologic cancer cell panel viability, ATPlite luminescence, 48 h; series mostly up to 57.5 µM; activity change, negative = cytotoxicity: at the top concentration
In short: (§1)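 Luminescence from the ATPlite ATP-monitoring reagent indicates viable cell number; lower signal means cytotoxicity. Cells received compound 16 h after seeding and were exposed for 48 h across five concentrations.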
% is scaled to controls: 0 for no effect and ±100 for the full control effect.

| Compound | activity change, negative = cytotoxicity |
| --- | --- |
| CCCCOc1ccc(S(=O)(=O)n2c(C)nc3ccccc32)cc1 | -2.62% [at 25.3 µM] |
| Cc1onc(-c2ccccc2)c1C(=O)N1CCN(c2ccc([N+](=O)[O-])cc2Cl)CC1 | 1.02% |
| C=C(CCC1C(C)(O)CCC2C(C)(C)C(O)CCC12C)C(O)CO (stereo not drawn) | -3.43% [at 38.5 µM] |
| C=C1[C@H]2CC[C@H](C(=O)O)[C@@]23CC[C@H](C3)C1(C)C | -1.6% |
| O=C(Nc1ccc(C(F)(F)F)cn1)N1CCN(c2ncccc2C(F)(F)F)CC1 | -1.2% |
| CN(C)C(=O)Nc1cc(-c2ccccc2)ccc1N(C)C | -25.4% |
| COc1cc(CCc2ccc(OCC=C(C)C)cc2)cc(OC)c1OC | -2.84% [at 38.5 µM] |
| O=S1(=O)CCN(Cc2cc(NCC3CCOCC3)c3[nH]c(-c4ccccc4)cc3c2)CC1 | 0.302% |
| COc1ccc2[nH]c(=O)c3c(c2c1)OC(C)(C)C=C3 | -1.45% |
| O=C(O)C1=CO[C@@H](O[C@@H]2O[C@H](CO)[C@@H](O)[C@H](O)[C@H]2O)[C@@H]2C(CO)=CC[C@H]12 | 1.43% [at 38.5 µM] |
| O=C(NCCCN1CCC2(CC1)OCc1ccccc12)[C@H]1CCCN1Cc1ccccc1 | -8.29% |
| N#Cc1ccc(COC[C@H]2O[C@@H](n3c(NCc4ccc(Cl)c(Cl)c4)nc4c(N)ncnc43)[C@H](O)[C@@H]2O)cc1 | -21.6% [at 25.3 µM] |
| COC(=O)C[C@H]1[C@]2(C)C3=C(C)[C@H](c4ccoc4)C[C@H]3O[C@@H]2[C@H](O)C2[C@](C)(C(=O)OC)C=CC(=O)[C@@]21C (stereo partly drawn) | 0.11% [at 25.3 µM] |
| COc1ccncc1C(=O)NC(=O)Nc1ccc(-c2ccccc2)c(C(F)(F)F)c1 | 0.37% |
| COc1cc(C(=O)O)ccc1NC(=O)C1NC(CC(C)(C)C)C(C#N)(c2ccc(Cl)cc2F)C1c1cccc(Cl)c1F (stereo not drawn) | -0.358% |
| CC1(C)SCCN(S(=O)(=O)c2ccc(Oc3ccncc3)cc2)[C@H]1C(=O)NO | -1.24% |
| CC1(C)CCCC2(C)C1C(OC(=O)/C=C/C=C/C=O)C=C1COC(=O)C12O (stereo not drawn) | -7.13% [at 25.3 µM] |
| Cc1ccc(N2CCN(S(=O)(=O)N3CCCCC3)CC2)c(C)c1 | 11.2% |
| Nc1nc2c(s1)CCN(Cc1ccc(Cl)cc1)CC2 | -1.39% |
| CCN(c1cc(-c2ccc(CN3CCOCC3)cc2)cc(C(=O)NCc2c(C)cc(C)[nH]c2=O)c1C)C1CCOCC1 | -10.2% |

| Compound | activity change, negative = cytotoxicity |
| --- | --- |
| CN1CCN(C2=Nc3ccccc3Nc3ccc(OS(=O)(=O)C(F)(F)F)cc32)CC1 | 8.47% |
| CC(C)C[C@H](CO)Nc1nc(S[C@@H](C)c2ccccc2)nc2nc(N)sc12 | 3.99% |
| C=C(C)C(=O)O[C@H]1/C(C=O)=C\CC/C(CO)=C/[C@H]2OC(=O)C(=C)[C@@H]2[C@@H]1OC | -6.58% [at 38.5 µM] |
| O=C(COc1ccc2ccccc2c1Br)Nc1cccnc1 | 5.4% |
| Cc1ccccc1CN1CCn2c1nc1c(c2=O)CN(Cc2ccccc2)CC1 | 7.58% |
| Cc1cccc(N2CCN(C(=O)c3cc(S(=O)(=O)N(C)C)ccc3N3CCCC3)CC2)c1C | 12.9% |
| COC(=O)CC[C@@H](C)C1CCC2C3CCC4C[C@H](OC(C)=O)CCC4(C)C3C[C@H](O)C21C (stereo partly drawn) | -0.749% |
| CN1CCc2cc3c(cc2C(=O)Cc2cc4c(cc2C1)OCO4)OCO3 | 1.1% [at 38.5 µM] |
| CC(=O)O[C@@H]1CC[C@@]2(C)C(CC[C@]3(C)C2[C@H](O)C=C2[C@H]4[C@@H](C)[C@H](C)CC[C@]4(C)CC[C@]23C)[C@@]1(C)C(=O)O (stereo partly drawn) | 9.44% [at 25.3 µM] |
| C=C1C(=O)O[C@H]2C1CCC(C)=C1C(=O)C=C(C)[C@@]12O (stereo partly drawn) | 0.696% |
| CN(C)C(=O)C(=O)c1cn(C)c2cc(Cl)c(C(=O)N3CCC(Cc4ccc(F)cc4)CC3)cc12 | -6.33% |
| CC(C)(C)c1ccc(C(=O)Nc2cn3cc(-n4ccnc4)ccc3n2)cc1 | -10.5% |
| CCCCCc1ccc(/C=C/C(=O)Nc2cc(Cl)ccc2C(=O)O)cc1 | 1.9% |
| Cc1cc(NC(=O)NCCN2CCC(O)(Cc3ccccc3)CC2)c2ccccc2n1 | 0.75% |
| C=C1CC2OC(=O)C(=C)C2C(O)/C=C(\C)CCC1O (stereo not drawn) | -13.2% |
| Cc1cc2c(cc1N1C(=O)c3cccc4c(CCCO)ccc(c34)C1=O)n(C)c(=O)n2C | -27.1% [at 25.3 µM] |
| O=C(Nc1cc(C(F)(F)F)ccc1N1CCCCC1)c1ccncc1 | 7.44% |
| COc1c(C)cc(NC(=O)c2nn(Cc3ccc(F)cc3)c3c2CN(C(=O)c2ccc[nH]2)C[C@]3(C)C(N)=O)cc1C | 11.9% [at 11.6 µM] |
| CC(C)c1ccc(NC(=O)Cn2cnc3c2c(=O)n(C)c(=O)n3C)cc1 | 3.7% |

Test system: Tov112D
Experiment: as above
Conditions: Gynecologic cancer cell panel viability, ATPlite luminescence, 48 h; series mostly up to 57.5 µM; activity change, negative = cytotoxicity: at the top concentration
In short: as §1

| Compound | activity change, negative = cytotoxicity |
| --- | --- |
| CCCCOc1ccc(S(=O)(=O)n2c(C)nc3ccccc32)cc1 | 3.4% [at 25.3 µM] |
| Cc1onc(-c2ccccc2)c1C(=O)N1CCN(c2ccc([N+](=O)[O-])cc2Cl)CC1 | -9.33% |
| C=C(CCC1C(C)(O)CCC2C(C)(C)C(O)CCC12C)C(O)CO (stereo not drawn) | -1.36% [at 38.5 µM] |
| C=C1[C@H]2CC[C@H](C(=O)O)[C@@]23CC[C@H](C3)C1(C)C | -3.43% |
| O=C(Nc1ccc(C(F)(F)F)cn1)N1CCN(c2ncccc2C(F)(F)F)CC1 | -2.41% |
| CN(C)C(=O)Nc1cc(-c2ccccc2)ccc1N(C)C | -5.74% |
| COc1cc(CCc2ccc(OCC=C(C)C)cc2)cc(OC)c1OC | -1.53% [at 38.5 µM] |
| O=S1(=O)CCN(Cc2cc(NCC3CCOCC3)c3[nH]c(-c4ccccc4)cc3c2)CC1 | -0.755% |
| COc1ccc2[nH]c(=O)c3c(c2c1)OC(C)(C)C=C3 | -6.39% |
| O=C(O)C1=CO[C@@H](O[C@@H]2O[C@H](CO)[C@@H](O)[C@H](O)[C@H]2O)[C@@H]2C(CO)=CC[C@H]12 | -0.822% [at 38.5 µM] |
| O=C(NCCCN1CCC2(CC1)OCc1ccccc12)[C@H]1CCCN1Cc1ccccc1 | -5.48% |
| N#Cc1ccc(COC[C@H]2O[C@@H](n3c(NCc4ccc(Cl)c(Cl)c4)nc4c(N)ncnc43)[C@H](O)[C@@H]2O)cc1 | -3.3% [at 25.3 µM] |
| COC(=O)C[C@H]1[C@]2(C)C3=C(C)[C@H](c4ccoc4)C[C@H]3O[C@@H]2[C@H](O)C2[C@](C)(C(=O)OC)C=CC(=O)[C@@]21C (stereo partly drawn) | -10.4% [at 25.3 µM] |
| COc1ccncc1C(=O)NC(=O)Nc1ccc(-c2ccccc2)c(C(F)(F)F)c1 | 6.45% |
| COc1cc(C(=O)O)ccc1NC(=O)C1NC(CC(C)(C)C)C(C#N)(c2ccc(Cl)cc2F)C1c1cccc(Cl)c1F (stereo not drawn) | 2.33% |
| CC1(C)SCCN(S(=O)(=O)c2ccc(Oc3ccncc3)cc2)[C@H]1C(=O)NO | -5.17% |
| CC1(C)CCCC2(C)C1C(OC(=O)/C=C/C=C/C=O)C=C1COC(=O)C12O (stereo not drawn) | -8.4% [at 25.3 µM] |
| Cc1ccc(N2CCN(S(=O)(=O)N3CCCCC3)CC2)c(C)c1 | 0.541% |
| Nc1nc2c(s1)CCN(Cc1ccc(Cl)cc1)CC2 | 1.27% |
| CCN(c1cc(-c2ccc(CN3CCOCC3)cc2)cc(C(=O)NCc2c(C)cc(C)[nH]c2=O)c1C)C1CCOCC1 | 3.43% |

| Compound | activity change, negative = cytotoxicity |
| --- | --- |
| CN1CCN(C2=Nc3ccccc3Nc3ccc(OS(=O)(=O)C(F)(F)F)cc32)CC1 | -2.29% |
| CC(C)C[C@H](CO)Nc1nc(S[C@@H](C)c2ccccc2)nc2nc(N)sc12 | -2.75% |
| C=C(C)C(=O)O[C@H]1/C(C=O)=C\CC/C(CO)=C/[C@H]2OC(=O)C(=C)[C@@H]2[C@@H]1OC | 2.9% [at 38.5 µM] |
| O=C(COc1ccc2ccccc2c1Br)Nc1cccnc1 | -4.53% |
| Cc1ccccc1CN1CCn2c1nc1c(c2=O)CN(Cc2ccccc2)CC1 | -3.15% |
| Cc1cccc(N2CCN(C(=O)c3cc(S(=O)(=O)N(C)C)ccc3N3CCCC3)CC2)c1C | 15.1% |
| COC(=O)CC[C@@H](C)C1CCC2C3CCC4C[C@H](OC(C)=O)CCC4(C)C3C[C@H](O)C21C (stereo partly drawn) | 7.98% |
| CN1CCc2cc3c(cc2C(=O)Cc2cc4c(cc2C1)OCO4)OCO3 | -2.08% [at 38.5 µM] |
| CC(=O)O[C@@H]1CC[C@@]2(C)C(CC[C@]3(C)C2[C@H](O)C=C2[C@H]4[C@@H](C)[C@H](C)CC[C@]4(C)CC[C@]23C)[C@@]1(C)C(=O)O (stereo partly drawn) | -2.78% [at 25.3 µM] |
| C=C1C(=O)O[C@H]2C1CCC(C)=C1C(=O)C=C(C)[C@@]12O (stereo partly drawn) | -6.01% |
| CN(C)C(=O)C(=O)c1cn(C)c2cc(Cl)c(C(=O)N3CCC(Cc4ccc(F)cc4)CC3)cc12 | -2.41% |
| CC(C)(C)c1ccc(C(=O)Nc2cn3cc(-n4ccnc4)ccc3n2)cc1 | -7.45% |
| CCCCCc1ccc(/C=C/C(=O)Nc2cc(Cl)ccc2C(=O)O)cc1 | 0.425% |
| Cc1cc(NC(=O)NCCN2CCC(O)(Cc3ccccc3)CC2)c2ccccc2n1 | -3.1% |
| C=C1CC2OC(=O)C(=C)C2C(O)/C=C(\C)CCC1O (stereo not drawn) | -1.32% |
| Cc1cc2c(cc1N1C(=O)c3cccc4c(CCCO)ccc(c34)C1=O)n(C)c(=O)n2C | -33.6% [at 25.3 µM] |
| O=C(Nc1cc(C(F)(F)F)ccc1N1CCCCC1)c1ccncc1 | 2.67% |
| COc1c(C)cc(NC(=O)c2nn(Cc3ccc(F)cc3)c3c2CN(C(=O)c2ccc[nH]2)C[C@]3(C)C(N)=O)cc1C | 9.54% [at 11.6 µM] |
| CC(C)c1ccc(NC(=O)Cn2cnc3c2c(=O)n(C)c(=O)n3C)cc1 | 7.84% |
